Source: PubChem BioAssay
An excerpt weighted towards active compounds, which were near 28% of everything screened.
CYP2C9 activ: CYP2C9 (human) activation. recombinant CYP2C9, luciferin-H conversion, luminescence; stronger effect = higher value; factor 1 = untreated enzyme, 0 = blocked. activation factor at 5 µM. 1.4% of 96,000 active. AID 1024;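 active = activation factor of 2 or more for CYP2C9 at a 5 µM dose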
CYP2C9 inh: human CYP2C9 inhibition | P11712 | CYP2C9 Supersomes, luciferin-H conversion, luminescence | inhibition, % at 5 µM | 20% of 96,000 active | AID 777;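 active = blocking of liver enzyme CYP2C9 beyond about 50% at 5 µM, limit read from the data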
CYP2C19 inhib: human CYP2C19 inhibition. CYP2C19 Supersomes, luciferin-H EGE luminescence, 30 min. AID 778. inhibition, % at 5 µM. 21% of 96,000 active;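 active = CYP2C19 inhibition above a set limit at 5 µM in the primary screen, cut at about 50% in these data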
CYP2C19 activ: cytochrome P450 2C19 (human) activation. recombinant CYP2C19, luciferin-H EGE luminescence; stronger effect = higher value; 0 = fully inhibited enzyme, 1 = untreated enzyme. P33261. AID 1025. 96,000 tested, under 10 active. activation factor at 5 µM;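 active = activation factor of at least 2 at 5 µM in the primary screen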
CD11b adhes inh: inhibitors of human CD11b/CD18 binding to fibrinogen; K562 CD11b/CD18 adhesion to fibrinogen, ATPlite luminescence; Mn2+ added to activate the integrin; inhibition, % at 10 µM; 0.54% of 93,000 active; AID 1497;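 active = primary inhibition of 50% or more at 10 µM, then 40% or more on retest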
Target sequence (P05107 whole entry, looked up, other chains not shown): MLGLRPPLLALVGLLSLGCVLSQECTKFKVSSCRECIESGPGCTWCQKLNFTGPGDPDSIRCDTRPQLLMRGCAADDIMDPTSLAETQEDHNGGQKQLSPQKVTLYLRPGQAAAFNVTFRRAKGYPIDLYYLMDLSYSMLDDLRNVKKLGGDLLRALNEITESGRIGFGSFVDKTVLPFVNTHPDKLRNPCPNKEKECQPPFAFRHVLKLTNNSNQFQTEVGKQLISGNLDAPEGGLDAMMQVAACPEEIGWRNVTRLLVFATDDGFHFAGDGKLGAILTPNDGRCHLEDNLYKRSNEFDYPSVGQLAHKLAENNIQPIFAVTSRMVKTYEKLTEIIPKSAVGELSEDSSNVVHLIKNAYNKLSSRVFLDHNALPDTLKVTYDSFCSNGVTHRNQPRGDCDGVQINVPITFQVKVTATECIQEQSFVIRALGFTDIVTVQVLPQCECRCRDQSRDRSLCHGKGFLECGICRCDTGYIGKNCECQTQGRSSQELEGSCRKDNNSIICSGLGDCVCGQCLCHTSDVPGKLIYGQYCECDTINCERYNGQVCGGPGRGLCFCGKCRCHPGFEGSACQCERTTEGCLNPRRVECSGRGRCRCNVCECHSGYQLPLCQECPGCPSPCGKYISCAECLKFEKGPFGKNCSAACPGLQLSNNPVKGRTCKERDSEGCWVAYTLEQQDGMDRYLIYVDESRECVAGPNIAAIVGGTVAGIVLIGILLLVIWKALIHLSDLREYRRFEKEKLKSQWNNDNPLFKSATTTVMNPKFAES
CD11b adhes enh: increases human CD11b/CD18 adhesion to fibrinogen | P05107+P11215 | K562 CD11b/CD18 adhesion to fibrinogen, ATPlite luminescence | activation, % at 10 µM | 0.07% of 93,000 active | AID 1499;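 active = 10 µM primary screen giving 50% or more activity, confirmed by 40% or more on retest at that dose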
Numbers stand for hits; . = inactive; / = not tested or not shown.

SMILES	CYP2C9 activ	CYP2C9 inh	CYP2C19 inhib	CYP2C19 activ	CD11b adhes inh	CD11b adhes enh
CC(=O)Nc1ccccc1OCC(=O)c1cc(C)n(Cc2cccs2)c1C	.	.	80.5	.	102.2	.
CSc1ccc(/C=N/NC(=O)c2cccc(O)c2)cc1	.	.	.	.	/	/
COC(=O)C1=CN(CC2CCCO2)C=C(C(=O)OC)C1c1cc(OC)c(OC)c(OC)c1 (stereo unspecified)	.	.	.	.	.	.
Cc1nn(Cc2ccccc2)c2sc(C(=O)N3CCN(Cc4ccc5c(c4)OCO5)CC3)cc12	.	66.7	.	.	.	.
COc1ccc(S(=O)(=O)N2CCN(c3ccc4nnc(-c5ccc(F)cc5)n4n3)CC2)cc1	.	97.1	89.5	.	.	.
CCOC(=O)Nc1cccc(OCC(=O)Nc2ccccc2OCC)c1	.	.	88	.	.	.
O=C(CSc1n[nH]c(-c2ccc(S(=O)(=O)NC3CCCCC3)cc2)n1)N1CCCC1	.	51.3	87.2	.	.	.
CCOC(=O)c1nn(-c2ccccc2C)c(=O)c(C#N)c1C	.	.	64.8	.	.	.
CCOCC(=O)N1CCc2ccccc21	.	.	.	.	.	.
COc1cc(-c2nnc(COC(=O)CSc3cc(C)c4ccccc4n3)o2)cc(OC)c1OC	.	.	.	.	.	.
O=C(Nc1nccs1)c1ccc2c(=O)n3c(nc2c1)CCCCC3	/	/	/	/	.	.
CS(=O)(=O)Nc1ccc2c3c(cccc13)CC2	2.5	.	.	.	.	.
Oc1ccc(C2Nc3cccc4cccc(c34)N2)c(O)c1	/	/	66.4	.	/	/
O=S(=O)(c1cccc(-c2nnc(SCc3nc4ccccc4s3)o2)c1)N1CCOCC1	.	.	51	.	/	/
CS(=O)(=O)c1sc2nc(-c3cccs3)cc(-c3ccccc3)c2c1N	.	.	.	.	.	.
O=C(CSc1nnc(SCc2ccccc2)s1)NNC(=S)Nc1ccccc1	/	/	/	/	.	.
CCc1cc(C)c(O)c(CC)n1	.	.	.	.	.	.
COc1cc(C2C(C(=O)c3ccco3)=C(O)C(=O)N2c2cc(C)on2)cc(Br)c1O (stereo unspecified)	.	60	.	.	.	.
COc1ccc2c(c1)C(=O)CC(c1ccccc1F)O2 (stereo unspecified)	.	.	86.8	.	/	/
Cc1ccc(Sc2nc(C)cc(C)c2S(C)(=O)=O)cc1	.	64	.	.	/	/
COc1ccc(-c2nc(CS(=O)CC(=O)NCCCN3CC(C)CC(C)C3)c(C)o2)cc1OC (stereo unspecified)	.	.	.	.	/	/
COC(=O)C(O)(CC(=O)c1ccc(OC)cc1)C(F)(F)F (stereo unspecified)	.	.	62.9	.	/	/
COc1ccc(NS(=O)(=O)c2ccc(N3C(=O)CCC3=O)cc2)cc1	.	70	86	.	.	.
CC(C)C(NC=C1C(=O)OC(C)(C)OC1=O)C(=O)O (stereo unspecified)	.	65	.	.	.	.
CC1(C)CNC(=O)c2sc(N3CCOCC3)nc2C1	.	.	.	.	.	.
SMILES	CYP2C9 activ	CYP2C9 inh	CYP2C19 inhib	CYP2C19 activ	CD11b adhes inh	CD11b adhes enh
COc1ccc(NC(=O)Nc2ccccc2C)c(OC)c1	.	.	.	.	.	.
Cn1c(C(=O)NC2CCCC2)cc2c(=O)n(C)c3ccccc3c21	.	.	56.3	.	.	.
COc1ccc(CN2C(=O)c3cccnc3C2Nc2cc(Cl)c(OC)cc2OC)cc1 (stereo unspecified)	.	.	.	.	/	/
O=S(=O)(Nc1ccc(N2CCOCC2)cc1)c1ccccc1	.	84.3	99.1	.	.	.
COc1ccc(OC)c(N/C(C)=C/C(=O)c2ccc(C)o2)c1	.	.	.	.	.	.
CCOc1ccc(-c2nc(-c3ccc(OC)cc3)no2)cc1OCC	.	.	.	.	.	.
Cn1c(C2=C(O)CN(c3ccc4c(c3)OCCO4)C2=N)nc2ccccc21	.	.	.	.	.	.
COc1ccc(CC(=O)Nc2ccc(S(=O)(=O)N(C)C)cc2)cc1OC	.	.	.	.	/	/
CCOC(=O)c1cnn(CCOC(=O)c2cccs2)c1NC(=O)c1cccs1	.	86	75	.	.	.
CC(C)(C)c1cc(Cc2ccccc2)[nH]n1	.	.	81.7	.	.	.
Cc1cccc(NC(=O)CSc2nnc(CSc3nc(C)cc(C)n3)n2Cc2ccco2)c1	.	.	.	.	.	.
CCOC(=O)C1=C(N)N2C(=O)C(C)SC2=C(C(=O)OC)C1c1cccc(OC)c1 (stereo unspecified)	.	.	.	.	.	.
O=C(CN(C(=O)c1ccccc1Cl)C1CCCCC1)Nc1ccc(Cl)c([N+](=O)[O-])c1	.	75.2	.	.	/	/
O=C1CCSc2ccc(Cl)cc2N1Cc1ccccc1	.	.	66	.	.	.
CS(=O)(=O)Nc1cccc(C(=O)CC2(O)C(=O)Nc3ccc(Br)cc32)c1 (stereo unspecified)	.	.	.	.	.	.
Cc1ccc(-c2nn(-c3ccccc3)cc2/C=N/NS(=O)(=O)c2ccccc2)cc1	.	65.8	.	.	/	/
Cc1sc2c(c1C)c(=O)n(-c1cccc(C(F)(F)F)c1)c(=O)n2CC(=O)NCc1ccco1	.	.	.	.	.	.
N#C/C(=C\C1CC2C=CC1C2)c1nc2ccccc2[nH]1 (stereo unspecified)	.	.	.	.	.	.
O=C(O)C1CCCCC1C(=O)Nc1ccccc1Cl (stereo unspecified)	.	.	64	.	/	/
Cc1ccccc1-c1noc(-c2ccc(O)cc2)n1	.	.	59	.	74	.
Cc1cc2cc(C(c3nnnn3CC3CCCO3)N3CCCc4ccccc43)c(=O)[nH]c2cc1C (stereo unspecified)	.	.	.	.	.	.
COc1ccc(C2C(C(=O)OCC(=O)Nc3ccc(C)cc3)CCC(=O)N2c2ccc(OC)cc2)cc1 (stereo unspecified)	.	74	75	.	.	.
Cc1oc(-c2ccccc2)cc1C(=O)Nc1ccc(N(C)C)cc1	.	.	.	.	.	.
O=C(Nc1ccc(OCC(F)(F)C(F)F)c(C(F)(F)F)c1)c1ccccc1O	.	.	.	.	.	.
O=C1c2ccccc2C(=O)N1CC(O)COCc1ccccc1 (stereo unspecified)	.	.	81.3	.	/	/
SMILES	CYP2C9 activ	CYP2C9 inh	CYP2C19 inhib	CYP2C19 activ	CD11b adhes inh	CD11b adhes enh
CC1(C)C(C=C(Cl)Cl)C1C(=O)N1CCN(c2ccccc2)CC1 (stereo unspecified)	.	.	.	.	.	.
COc1ccc(S(=O)(=O)N(C)CC(=O)NCc2cccnc2)cc1	.	.	.	.	.	.
CCN(CC)S(=O)(=O)c1cccc(C(=O)Nc2cccc(C)c2)c1	.	.	.	.	.	.
O=S(=O)(c1ccccc1C(F)(F)F)N1CCN(S(=O)(=O)c2ccccc2C(F)(F)F)CC1	.	.	.	.	.	.
COc1ccc(-n2c(SCC(=O)Nc3nccs3)nc3c(c2=O)SC(C)C3)cc1 (stereo unspecified)	.	.	.	.	.	.
COc1ccc(S(=O)(=O)Nc2ccc(S(=O)(=O)N3CCCCC3)cc2)cc1	.	81	.	.	/	/
Cc1sc2nc3n(c(=O)c2c1C)Cc1ccccc1-3	.	.	.	.	.	.
Cc1ccc(/C=N/n2c(-c3ccco3)n[nH]c2=S)s1	/	/	/	/	.	.
